Assay outcomes deposited in PubChem BioAssay by several laboratories.
SKN-1 block – suppressors of acrylamide-induced Pgst-4::GFP reporter in worms, primary screen, SKN-1 inhibitor project, whole organism, uHTS, GFP/RFP fluorescence ratio, strain VP596. C. elegans VP596 Pgst-4::GFP/RFP ratio, 24 h. AID 624304, 2012. actives 0.49% (n = 360,000). inhibition, % at 21.8 µM;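 active = interference check ratio from 0.5 to 1.5 plus GFP to RFP signal ratio inhibition reaching or exceeding a fixed threshold, cut at about 30% in these data, passing the limit was not always enough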
ATG4B inh – ATG4B protease inhibitors, primary screen, biochemical, fluorescence, uHTS; Cysteine protease ATG4B (Homo sapiens), Q9Y4P1; ATG4B cleavage of LC3-PLA2, NBD-HPC fluorescence, 1 h; inhibition, % at 8.33 µM; actives 0.51% (n = 340,000); in the data active = inhibition above about 40%
Target sequence (Q9Y4P1 whole entry, looked up): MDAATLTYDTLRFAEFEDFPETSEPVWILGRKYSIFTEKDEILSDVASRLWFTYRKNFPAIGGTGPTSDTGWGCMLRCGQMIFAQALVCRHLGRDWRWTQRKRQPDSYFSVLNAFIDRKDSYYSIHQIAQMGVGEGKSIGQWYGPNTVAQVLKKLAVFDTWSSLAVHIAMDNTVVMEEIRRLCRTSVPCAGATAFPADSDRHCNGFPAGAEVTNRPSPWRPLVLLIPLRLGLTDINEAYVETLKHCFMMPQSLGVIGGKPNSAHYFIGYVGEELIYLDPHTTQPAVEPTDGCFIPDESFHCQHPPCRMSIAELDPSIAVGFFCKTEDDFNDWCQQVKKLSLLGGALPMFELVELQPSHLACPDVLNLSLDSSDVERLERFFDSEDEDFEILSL
M1 ag – human M1 muscarinic receptor agonists, primary screen, Fluo-8 calcium fluorescence, CHO-K1 cells, HTS; Muscarinic acetylcholine receptor M1 (Homo sapiens), P11229; CHO-K1 hM1, agonist mode; 0% DMSO, 100% acetylcholine EC100; activation, % at 3 µM; actives 0.33% (n = 360,000); AID 588814, 2011;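 active = activation above the run's mean compound activation plus 3 SD, cut at about 16% in these data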;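 note: peak over basal fluorescence ratio within a 140 s kinetic read after compound addition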
Myeloid diff MLP – induction of myeloid progenitor differentiation, primary screen, cell-based, flow cytometry, MLPCN library; AID 624256, 2012; ER-HoxA9 myeloid progenitors, lysozyme-GFP differentiation; calls only at 10 µM; actives 1% (n = 360,000);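 active = normalized GFP-positive differentiation at or above the plate's own cutoff, the solvent-only control mean plus 3 SD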;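 note: cells exposed to compound for four days before flow analysis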
M1 PAM – human M1 muscarinic receptor positive allosteric modulators, primary screen, CHO-K1 cells, Fluo-8 calcium fluorescence, 1536-well; activation, % at 3 µM; Muscarinic acetylcholine receptor M1 (Homo sapiens), P11229; AID 588819, 2011; actives 0.088% (n = 360,000); CHO-K1 hM1, ACh EC20; 0% = ACh EC20, 100% = maximal ACh; in the data active = activation above about 19%, passing the limit was not always enough
CHRM1 antagonist – human M1 muscarinic receptor antagonists, primary screen, CHO-K1 cells, Fluo-8 calcium fluorescence, 1536-well. CHO-K1 hM1, ACh EC80 antagonist. Muscarinic acetylcholine receptor M1 (Homo sapiens), P11229. inhibition, % at 3 µM. actives 1.3% (n = 360,000);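 active = percent inhibition above its own plate's cutoff, namely the mean of that plate's compound wells plus 3 SD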;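 note: peak over basal fluorescence ratio during 140 s after agonist addition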
ATG4B confirm – ATG4B protease inhibitors, retest, confirmation, biochemical, fluorescence, single concentration; ATG4B protease fluorescent substrate cleavage assay; inhibition, % at 8.33 µM; actives 92% (n = 320); shares compounds with ATG4B inh; in the data active = inhibition above about 39%
PLA2 ctr – PLA2 enzyme inhibition, counter-screen for ATG4B inhibitor project, biochemical, single concentration, uHTS hits. shares compounds with ATG4B inh. purified PLA2, NBD-C6-HPC fluorescence, 45 min. inhibition, % at 8.33 µM. actives 66% (n = 1,600). AID 588402, 2011; in the data active = inhibition above about 50%
Target sequence (P04054 whole entry, looked up): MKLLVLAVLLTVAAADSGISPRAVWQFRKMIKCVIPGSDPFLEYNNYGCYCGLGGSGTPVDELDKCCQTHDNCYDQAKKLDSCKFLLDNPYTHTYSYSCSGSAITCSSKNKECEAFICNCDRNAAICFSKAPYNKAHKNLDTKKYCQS
Of the large screens only hits and unclear results are named; the others gave an inactive call (follow-up assays come after a bar, where shown). A selection: hits, their analogues and other compounds. The true share with any hit is near 3.5%.

O=C(Nc1nnc(SCc2ccccc2Cl)s1)C1COc2ccccc2O1 (centres undefined)	none
CCC(C)[C@H](NC(=O)[C@@H]1Cc2c([nH]c3ccccc23)C2c3ccccc3C(=O)N21)C(=O)N1CCC[C@@H]1C(=O)O (some centres undefined)	none
O=C(CNCC1CCCCC1)Nc1ccccc1N1CCCCC1	ATG4B inh 41 | ATG4B confirm 65 | PLA2 ctr inactive
O=C(NN1C(=O)/C(=C/C=C/c2ccco2)SC1=S)c1ccncc1	ATG4B inh 54 | ATG4B confirm 65 | PLA2 ctr inactive
O=C1c2ccccc2C(=O)N1c1nc(-c2cccs2)cs1	ATG4B inh 58.9 | PLA2 ctr 63.5
O=C(NCc1ccccc1Cl)c1cccc(NC(=O)c2ccccc2)c1	ATG4B inh 48 | PLA2 ctr 53
CCOc1ccc(S(=O)(=O)N2CCCCC2)cc1NC(=O)C1CSC2(C)CCC(=O)N12 (centres undefined)	none
Cc1ccc2cc(C#N)c(N3CCCC3)nc2c1C	none
COCc1c(C(=O)OCC(=O)c2ccc[nH]2)oc2ccccc12	none
C#CCOCCOCCOCCNc1nc(N2CCN(C(=O)CCCCCCCCCCNC(=O)[C@H](CCCCN)n3cc(C)nn3)CC2)nc(N2CCN(C(=O)CCCCCCCCCCNC(=O)[C@H](CCCN=C(N)N)n3cc(C[C@@H](C)CC)nn3)CC2)n1	ATG4B inh 68.6 (no result: SKN-1 block, M1 ag, Myeloid diff MLP, M1 PAM, CHRM1 antagonist) | PLA2 ctr 70.0
NC(=O)c1ccc(NCC2COc3ccccc3O2)c([N+](=O)[O-])c1 (centres undefined)	ATG4B inh 82 | PLA2 ctr 79
NNc1nc(C(F)(F)F)nc2ccccc12	none
CCOc1ccc2c(c1)C(c1ccccc1)=NNC(c1ccccc1)=N2	ATG4B inh 75 | PLA2 ctr 72
COc1ccc(-c2c(C)n([O-])c3c([n+]2=O)CCCCC3)cc1OC	none
CC(C)c1ccc(C2NC(=O)c3ccccc3O2)cc1 (centres undefined)	ATG4B inh 41 | PLA2 ctr inactive
O=C(/C=C/c1cccc2ccccc12)N1CCOCC1	none
CC(C)OC(=O)[C@H]1[C@H](c2ccc(Cl)cc2)[C@@](C#N)(C(N)=O)[C@@H]2C=CC(C(N)=O)=CN21	ATG4B inh 64 | PLA2 ctr 74
Cc1c(C(=O)NCc2cccc([N+](=O)[O-])c2)sc(=O)n1Cc1cccc(F)c1	none (no result: ATG4B inh)
COc1ccc(OC)c(NC(=O)C2(C)CCN2C(=O)CCC2CCCC2)c1 (centres undefined)	none (no result: ATG4B inh)
CCNc1nc(CSc2ccccc2)nc2sc(C)c(C)c12	ATG4B inh 45 | ATG4B confirm 61 | PLA2 ctr inactive
O=C(O)CSc1nnc(COc2ccccc2)n1-c1ccccc1	none
Cc1ccc(C(=O)N/N=C(/CC(=O)c2cccs2)C(F)(F)F)cc1	ATG4B inh 41 | PLA2 ctr inactive
CCC(C)c1ccc(C(C)NC(=S)NCc2ccc(F)cc2)cc1 (centres undefined)	ATG4B inh 63.0, CHRM1 antagonist 34.4 | PLA2 ctr 77.6
COc1ccc([C@H]2N[C@]3(CCCN(Cc4ccc(Br)cc4)C3=O)[C@H]3C(=O)N(Cc4ccccc4)C(=O)[C@@H]23)cc1	none (no result: ATG4B inh)
Cc1nn2c(COc3ccc(NC(=O)c4ccccc4Cl)cc3)nnc2c2ccccc12	ATG4B inh 43, Myeloid diff MLP active | PLA2 ctr inactive
O=S(=O)(c1ccc2c(c1)C(O)c1ccccc1CC2)C(F)(F)F (centres undefined)	ATG4B inh 40.1, CHRM1 antagonist 30.5 | PLA2 ctr 59.8
CN1CCN(c2oc(-c3ccccc3F)nc2S(=O)(=O)c2ccc(Cl)cc2)CC1	none
CCOC(=O)c1c(NS(=O)(=O)c2ccc(Br)cc2)sc2c1CCC2	ATG4B inh 46.0 | PLA2 ctr 56.7
Cc1cccc(C)c1NC(=O)CCCSc1nc2ccccc2s1	ATG4B inh 47 | PLA2 ctr inactive
N#Cc1ccccc1S(=O)(=O)N1CCN(C(=O)C2CCCCC2)CC1	none
CCCc1cc(C(=O)N(C2CCCCC2)C2CCCCC2)no1	ATG4B inh 59.6 | PLA2 ctr 71.6
Cc1cccc(NC(=O)CSc2nnc(-c3cc(C)n(-c4ccccc4)c3C)o2)c1C	ATG4B inh 40.7 | PLA2 ctr 56.2
O=C(O)CC/C(=C\c1cccc(NC(=O)c2ccccc2Cl)c1)c1nc2ccccc2s1	ATG4B inh 43 | PLA2 ctr 62
CN1C(=O)C(C)(C)c2cc(S(=O)(=O)N3CCN(c4ccc(F)cc4)CC3)ccc21	none
CCCS(=O)(=O)NC(=O)C1(C)CCN(C(=O)Cc2ccc3ccccc3c2)C1 (centres undefined)	none (no result: ATG4B inh)
Cc1cccc(NC(=O)CN2CCN(C(=O)CN3C(=O)NC4(CCCCC4C)C3=O)CC2)c1C (centres undefined)	none
CC(=O)c1ccc(C(=O)N2CCCC(CO)(Cc3ccccc3C)C2)s1 (centres undefined)	none
CCC(C)(O)c1cnc(CC(C)C)c(=O)n1O (centres undefined)	none (no result: ATG4B inh)
Cc1ccc(F)cc1C(=O)N1CCCCC1c1cc(C(=O)NCc2ccccc2)no1 (centres undefined)	none (no result: ATG4B inh)
O=C(NCc1ccccc1Cl)c1ccccc1Oc1ccccc1	ATG4B inh 53 | PLA2 ctr inactive
Oc1ccc(Br)cc1/C=N/n1c(-c2ccccc2)n[nH]c1=S	none
O=C1CCCN1C(=O)CSc1nnnn1-c1ccccc1	none
C#CC[N+]1(CC#Cc2ccccc2)CCCCC1	none
Cc1csc(NC(=O)c2cc3c(C)nn(Cc4ccccc4Cl)c3s2)n1	ATG4B inh 66.1 | PLA2 ctr 58.0
O=C(CCCn1ncn2c(cc3occc32)c1=O)NCc1cccc(Cl)c1	Myeloid diff MLP inconclusive
